Reference: PubChem BioAssay (NCI)
About 83,000 compounds went through this panel and 20% of them were active in at least one assay; those are over-represented in the sample as a whole.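 Growth was measured after 48 h exposure to one concentration of compound in 96-well plates. Values under 10 count as active.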 Values without a mark were called inactive. The source made the active and inactive calls.

Columns and labels:
Assay in all cases: NCI-60 one-dose screen, 48 h (100 = growth as untreated, 0 = no growth, -100 = all killed)
Conditions in all cases: 10 µM unless noted
NCI-H23 lung = test system: NCI-H23 lung
NCI-H226 lung = test system: NCI-H226 lung
NCI-H322M lung = test system: NCI-H322M lung
HOP-62 NSCLC = test system: HOP-62 NSCLC
NCI-H460 lung = test system: NCI-H460 lung
NCI-H522 lung = test system: NCI-H522 lung
A549/ATCC NSCLC = test system: A549/ATCC NSCLC
786-0 renal = test system: 786-0 renal
DU-145 prostate = test system: DU-145 prostate
K-562 leukemia = test system: K-562 leukemia
MALME-3M melanoma = test system: MALME-3M melanoma
MDA-MB-231 breast = test system: MDA-MB-231 breast
RXF 393 renal = test system: RXF 393 renal
SF-268 CNS = test system: SF-268 CNS
SF-295 CNS = test system: SF-295 CNS
SF-539 CNS = test system: SF-539 CNS
UACC-257 melanoma = test system: UACC-257 melanoma
M14 melanoma = test system: M14 melanoma
COLO 205 colon = test system: COLO 205 colon

For O=C(Nc1cccc(N=Cc2c(O)ccc3ccccc23)c1)c1ccccc1, the growth (NCI-H23 lung) was 95.8%, the growth (NCI-H226 lung) was 94.1% and the growth (NCI-H322M lung) was 95%. It also gave a growth (HOP-62 NSCLC) of 86.9%, a growth (NCI-H460 lung) of 111% and a growth (NCI-H522 lung) of 76.8%. For the same molecule, the growth (A549/ATCC NSCLC) was 94.7%, the growth (786-0 renal) was 93.4% and the growth (DU-145 prostate) was 98.2%. It also gave a growth (K-562 leukemia) of 97.3%, a growth (MALME-3M melanoma) of 102% and a growth (MDA-MB-231 breast) of 94.1%. For the same molecule, the growth (RXF 393 renal) was 90.4%, the growth (SF-268 CNS) was 89.1% and the growth (SF-295 CNS) was 95.2%. For the same molecule, the growth (SF-539 CNS) was 90.5%, the growth (UACC-257 melanoma) was 91.6% and the growth (M14 melanoma) was 91.1%.
CNC(=O)c1c(NC(=O)c2ccc(C(C)C)cc2)sc2c1CCC(=O)C2 was tested, and the growth (NCI-H23 lung) was -1.47% (active), the growth (NCI-H226 lung) was -24.5% (active) and the growth (NCI-H322M lung) was 17.6%. For the same molecule, the growth (HOP-62 NSCLC) was 12%, the growth (NCI-H460 lung) was 7.34% (active) and the growth (NCI-H522 lung) was -26.3% (active). The growth (A549/ATCC NSCLC) was 15.9%, the growth (786-0 renal) was 13% and the growth (DU-145 prostate) was 23.4%. For the same molecule, the growth (K-562 leukemia) was 1.86% (active), the growth (MALME-3M melanoma) was -45.3% (active) and the growth (MDA-MB-231 breast) was -55.9% (active). The growth (RXF 393 renal) was -32.9% (active), the growth (SF-268 CNS) was 15.3% and the growth (SF-295 CNS) was -29.4% (active). The growth (SF-539 CNS) was -63.7% (active), the growth (UACC-257 melanoma) was 1.16% (active) and the growth (M14 melanoma) was -39.4% (active).
CCOC(=O)Nc1ccc2nc(N3CCCCCC3)sc2c1 showed a growth (NCI-H23 lung) of 47.9%, a growth (NCI-H226 lung) of 54.3% and a growth (NCI-H322M lung) of 46.2%. For the same molecule, the growth (HOP-62 NSCLC) was 33.2%, the growth (NCI-H460 lung) was 17.1% and the growth (NCI-H522 lung) was -12.7% (active). The growth (A549/ATCC NSCLC) was 32%, the growth (786-0 renal) was 40.2% and the growth (COLO 205 colon) was -7.85% (active). It also gave a growth (DU-145 prostate) of 22.4%, a growth (MALME-3M melanoma) of 38.9% and a growth (RXF 393 renal) of 14.4%. For the same molecule, the growth (SF-268 CNS) was 49%, the growth (SF-295 CNS) was 23.5% and the growth (SF-539 CNS) was -1.3% (active). The growth (UACC-257 melanoma) was 64.3% and the growth (M14 melanoma) was 19.5%.
Cc1ccc(C)c2c1SC1=NNC(Oc3ccc(Cl)cc3)=C(C#N)C(=N)N12 showed a growth (NCI-H23 lung) of 92.7%, a growth (NCI-H226 lung) of 94.2% and a growth (NCI-H322M lung) of 101%. For the same molecule, the growth (HOP-62 NSCLC) was 103%, the growth (NCI-H460 lung) was 99.9% and the growth (NCI-H522 lung) was 87.9%. It also gave a growth (A549/ATCC NSCLC) of 108%, a growth (786-0 renal) of 110% and a growth (DU-145 prostate) of 112%. It also gave a growth (K-562 leukemia) of 95.1%, a growth (MALME-3M melanoma) of 123% and a growth (MDA-MB-231 breast) of 99.6%. The growth (RXF 393 renal) was 118%, the growth (SF-268 CNS) was 113% and the growth (SF-295 CNS) was 93.7%. The growth (SF-539 CNS) was 103%, the growth (UACC-257 melanoma) was 101% and the growth (M14 melanoma) was 107%.
O=C(Nc1ccc(Br)cc1)c1ccc(Cl)c(Cl)c1 showed a growth (NCI-H23 lung) of 26.2%, a growth (NCI-H226 lung) of 61.8% and a growth (NCI-H322M lung) of 42.3%. It also gave a growth (HOP-62 NSCLC) of 98.3%, a growth (NCI-H460 lung) of 14% and a growth (NCI-H522 lung) of 60.2%. For the same molecule, the growth (A549/ATCC NSCLC) was 63.4%, the growth (786-0 renal) was 73.1% and the growth (DU-145 prostate) was 34.7%. The growth (K-562 leukemia) was 12.9%, the growth (MALME-3M melanoma) was 48.5% and the growth (MDA-MB-231 breast) was 56%. The growth (RXF 393 renal) was 112%, the growth (SF-268 CNS) was 73.6% and the growth (SF-295 CNS) was 6.6% (active). The growth (SF-539 CNS) was 67.5%, the growth (UACC-257 melanoma) was 102% and the growth (M14 melanoma) was 64.5%.
In the case of COc1ccc(/C=C/C(=O)CCC(=O)O)cc1OC, the growth (NCI-H23 lung) is reported as 109%, the growth (NCI-H226 lung) is reported as 102% and the growth (NCI-H322M lung) is reported as 97.4%. For the same molecule, the growth (HOP-62 NSCLC) was 91.4%, the growth (NCI-H460 lung) was 111% and the growth (NCI-H522 lung) was 93.2%. The growth (A549/ATCC NSCLC) was 103%, the growth (786-0 renal) was 95.3% and the growth (COLO 205 colon) was 106%. The growth (DU-145 prostate) was 111%, the growth (MALME-3M melanoma) was 102% and the growth (MDA-MB-231 breast) was 119%. It also gave a growth (RXF 393 renal) of 116%, a growth (SF-268 CNS) of 107% and a growth (SF-295 CNS) of 104%. For the same molecule, the growth (SF-539 CNS) was 101%, the growth (UACC-257 melanoma) was 105% and the growth (M14 melanoma) was 101%.
For CC(C)(C)c1ccc(C(=O)Nc2sc3cc(O)ccc3c2C(N)=O)cc1, the growth (NCI-H23 lung) was 88.3%, the growth (NCI-H226 lung) was 101% and the growth (NCI-H322M lung) was 86.2%. For the same molecule, the growth (HOP-62 NSCLC) was 106%, the growth (NCI-H460 lung) was 51.2% and the growth (NCI-H522 lung) was 64.9%. For the same molecule, the growth (A549/ATCC NSCLC) was 82.5%, the growth (786-0 renal) was 70.3% and the growth (COLO 205 colon) was 57.2%. The growth (DU-145 prostate) was 69.7%, the growth (MALME-3M melanoma) was 94% and the growth (MDA-MB-231 breast) was 76%. The growth (RXF 393 renal) was 70.6%, the growth (SF-268 CNS) was 92.4% and the growth (SF-295 CNS) was 63.5%. For the same molecule, the growth (SF-539 CNS) was 53.9%, the growth (UACC-257 melanoma) was 95.2% and the growth (M14 melanoma) was 22.1%.
CC(C)CC(=O)C(CCc1ccccn1)C(C)C (stereo not drawn) showed a growth (NCI-H23 lung) of 98.4%, a growth (NCI-H226 lung) of 97.9% and a growth (NCI-H322M lung) of 116%. The growth (HOP-62 NSCLC) was 112%, the growth (NCI-H460 lung) was 107% and the growth (NCI-H522 lung) was 95.3%. It also gave a growth (A549/ATCC NSCLC) of 93.9%, a growth (786-0 renal) of 105% and a growth (DU-145 prostate) of 111%. The growth (K-562 leukemia) was 107%, the growth (MALME-3M melanoma) was 109% and the growth (MDA-MB-231 breast) was 108%. For the same molecule, the growth (RXF 393 renal) was 124%, the growth (SF-268 CNS) was 103% and the growth (SF-295 CNS) was 95.2%. The growth (SF-539 CNS) was 106%, the growth (UACC-257 melanoma) was 92.4% and the growth (M14 melanoma) was 105%.
